In PubChem BioAssay:
Calls of active or inactive are those of the source.

Assays:
[1] = optical density shifts of acrAB sulA E. coli – strain DRC41, OD650, 48 h, E. coli filamentation inducer project, primary screen (AID 1152); settings: higher = more signal, called active from +8 up or from −8 down;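 also: E. coli MC1000 strain DRC41 lacking acrAB efflux pump and sulA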
[2] = probe aLefty1 binding on compound microarray – biochemical, small-molecule microarray, 635/667 nm fluorescence, primary screen (AID 1153); settings: higher = more signal;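 also: score merges spot fluorescence with signal-to-noise ratio from the scanned slide images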
[3] = plasmodial surface anion channel blockers, osmotic lysis – cell-based, P. falciparum Indochina, OD700, 1 h, primary screen (AID 1154); settings: P. falciparum Indochina infected RBC osmotic lysis, higher = more signal, called active from +8 up or from −8 down
[4] = plasmodial surface anion channel blockers, osmotic lysis – cell-based, P. falciparum Indochina, OD700, 2 h, primary screen (AID 1155);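 also: lysis reports solute entry through the parasite surface anion channel PSAC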; settings: P. falciparum Indochina infected erythrocytes, higher = more signal, called active from +8 up or from −8 down
[5] = changes in parasitized red cell lysis, either direction – P. falciparum Indochina, OD700, 3 h, PSAC antagonist project, primary screen (AID 1156); settings: P. falciparum-infected erythrocytes, osmotic lysis, higher = more signal, called active from +8 up or from −8 down
[6] = plasmodial surface anion channel blockers, osmotic lysis – cell-based, P. falciparum Indochina, OD700, 18 h, primary screen (AID 1157); settings: P. falciparum Indochina infected erythrocytes, osmotic lysis OD700, 18 h; higher = more signal, called active from +8 up or from −8 down
[7] = S6 kinase pathway phospho-S6 level changes – cell-based, A549, cytoblot, luminescence, serum-stimulated, primary screen (AID 1158); settings: 5 h, higher = more signal;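 also: serum-stimulated A549 lung adenocarcinoma cells; signal is phosphorylated S6 detected by cytoblot immunostaining with HRP secondary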
[8] = biological target: NADPH oxidase 2 (Homo sapiens) (UniProt P04839); assay: compounds shifting NOX2 Amplex Red fluorescence – cell-based, HEK293-NOX2, PMA-stimulated, NOX inhibitor project, primary screen (AID 1159); settings: 45 min, higher = more signal, called active from +8 up or from −8 down; also: test concentration not given here
Sequence of NADPH oxidase 2 (Homo sapiens) (P04839 whole entry, looked up): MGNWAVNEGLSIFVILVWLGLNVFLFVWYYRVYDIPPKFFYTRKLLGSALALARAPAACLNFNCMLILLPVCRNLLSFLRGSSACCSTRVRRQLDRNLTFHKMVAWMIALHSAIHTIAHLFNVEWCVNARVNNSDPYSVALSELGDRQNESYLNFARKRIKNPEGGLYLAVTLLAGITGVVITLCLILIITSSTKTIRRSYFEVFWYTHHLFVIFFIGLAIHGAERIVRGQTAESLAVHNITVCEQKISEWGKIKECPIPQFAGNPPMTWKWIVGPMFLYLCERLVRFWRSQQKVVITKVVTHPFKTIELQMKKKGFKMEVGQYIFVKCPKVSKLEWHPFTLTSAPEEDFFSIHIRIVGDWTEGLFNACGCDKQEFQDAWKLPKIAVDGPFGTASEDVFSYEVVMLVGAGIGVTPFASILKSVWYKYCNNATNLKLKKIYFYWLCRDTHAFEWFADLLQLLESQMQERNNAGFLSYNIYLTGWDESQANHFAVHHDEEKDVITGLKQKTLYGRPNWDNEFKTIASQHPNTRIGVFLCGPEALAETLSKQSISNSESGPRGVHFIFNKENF

[9] = biological target: NADPH oxidase 4 (Homo sapiens) (UniProt Q9NPH5); assay: compounds shifting NOX4 Amplex Red fluorescence – cell-based, HEK293-NOX4, tetracycline-induced, NOX inhibitor project, primary screen (AID 1160); settings: HEK293-NOX4, Amplex Red H2O2 fluorescence, 45 min; higher = more signal, called active from +8 up or from −8 down
Sequence of NADPH oxidase 4 (Homo sapiens) (Q9NPH5 whole entry, looked up): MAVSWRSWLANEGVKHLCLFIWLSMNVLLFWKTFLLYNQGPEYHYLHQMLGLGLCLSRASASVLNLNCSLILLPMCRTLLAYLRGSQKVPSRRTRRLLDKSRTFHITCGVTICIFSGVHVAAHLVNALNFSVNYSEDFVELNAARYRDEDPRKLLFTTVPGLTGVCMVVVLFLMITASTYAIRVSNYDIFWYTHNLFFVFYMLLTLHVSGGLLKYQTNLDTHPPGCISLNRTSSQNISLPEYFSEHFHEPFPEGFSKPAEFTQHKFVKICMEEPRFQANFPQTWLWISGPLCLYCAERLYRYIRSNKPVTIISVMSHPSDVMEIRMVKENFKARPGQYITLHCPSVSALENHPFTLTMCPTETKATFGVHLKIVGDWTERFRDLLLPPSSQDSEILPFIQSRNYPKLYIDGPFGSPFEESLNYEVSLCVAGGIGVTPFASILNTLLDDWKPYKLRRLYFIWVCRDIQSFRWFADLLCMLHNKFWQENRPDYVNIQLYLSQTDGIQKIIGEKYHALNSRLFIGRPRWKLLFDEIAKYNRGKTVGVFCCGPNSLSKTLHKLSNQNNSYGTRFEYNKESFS

[10] = biological target: NADPH oxidase 5 (Homo sapiens) (UniProt Q96PH1); assay: compounds shifting NOX5 Amplex Red fluorescence – cell-based, HEK293-NOX5, NOX inhibitor project, primary screen (AID 1161); settings: HEK293-NOX5, ionomycin, 45 min, higher = more signal
Sequence of NADPH oxidase 5 (Homo sapiens) (Q96PH1 whole entry, looked up): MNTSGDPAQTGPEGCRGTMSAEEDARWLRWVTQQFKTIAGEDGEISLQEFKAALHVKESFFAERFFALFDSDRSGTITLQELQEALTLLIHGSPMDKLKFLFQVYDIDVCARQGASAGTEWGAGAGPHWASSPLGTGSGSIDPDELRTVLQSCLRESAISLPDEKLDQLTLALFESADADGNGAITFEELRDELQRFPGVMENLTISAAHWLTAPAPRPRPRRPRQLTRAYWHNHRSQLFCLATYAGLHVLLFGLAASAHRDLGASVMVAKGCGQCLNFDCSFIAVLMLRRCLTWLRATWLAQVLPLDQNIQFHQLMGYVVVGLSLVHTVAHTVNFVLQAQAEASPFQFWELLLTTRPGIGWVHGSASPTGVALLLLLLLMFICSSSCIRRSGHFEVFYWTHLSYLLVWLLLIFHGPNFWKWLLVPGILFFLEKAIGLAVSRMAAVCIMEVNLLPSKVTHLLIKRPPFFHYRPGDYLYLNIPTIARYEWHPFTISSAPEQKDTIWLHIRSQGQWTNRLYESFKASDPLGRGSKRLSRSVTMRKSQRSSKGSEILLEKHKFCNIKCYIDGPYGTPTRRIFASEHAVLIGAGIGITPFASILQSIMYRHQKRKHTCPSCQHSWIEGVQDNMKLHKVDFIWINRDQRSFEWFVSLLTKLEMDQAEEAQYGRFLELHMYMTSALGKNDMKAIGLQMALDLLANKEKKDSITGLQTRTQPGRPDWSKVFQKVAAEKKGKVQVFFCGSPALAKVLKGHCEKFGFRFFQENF

[11] = compound effects on lung adenocarcinoma cell viability – A549, calcein-AM fluorescence, 48 h, basal, profiling panel (AID 1162); settings: higher = more signal; also: test concentration not given here
[12] = compound effects on differentiated 3T3-L1 adipocyte viability – cell-based, 3T3-L1 adipocytes, calcein-AM fluorescence, 48 h, basal, profiling panel (AID 1163); settings: 3T3-L1 adipocytes viability, higher = more signal; also: test concentration not given here
[13] = compound effects on hepatocellular carcinoma cell viability – HepG2, calcein-AM fluorescence, 48 h, basal, profiling panel (AID 1164); settings: higher = more signal; also: test concentration not given here
[14] = compound effects on multiple myeloma cell viability – MM1S, calcein-AM fluorescence, 48 h, basal, profiling panel (AID 1165); settings: higher = more signal;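 also: viability of MM1S multiple myeloma cells under basal unstimulated conditions; test concentration not given here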
[15] = calcein-AM signal in unstimulated myeloma cells – cell-based, calcein-AM fluorescence, 48 h, PK04 Diversity Set, profiling panel (AID 1166); settings: RPMI8226 myeloma viability, higher = more signal;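 also: cells grown under basal conditions without added stimulus; test concentration not given here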
[16] = JC-1 mitochondrial signal, unstimulated HepG2 cells – cell-based, JC-1 fluorescence, 24 h, 100 nL compound, profiling panel (AID 1167); settings: HepG2 mitochondrial potential, higher = more signal; also: test concentration not given here
[17] = JC-1 mitochondrial signal, unstimulated adipocytes – cell-based, JC-1 fluorescence, 3T3-L1 adipocytes, 24 h, 100 nL compound, profiling panel (AID 1168); settings: JC-1 mitochondrial fluorescence, higher = more signal, called active from +8 up or from −8 down; also: test concentration not given here
[18] = JC-1 mitochondrial signal, unstimulated myeloma cells – cell-based, JC-1 fluorescence, RPMI8226, 24 h, 100 nL compound, profiling panel (AID 1169); settings: JC-1 mitochondrial potential fluorescence, higher = more signal; also: test concentration not given here
[19] = JC-1 mitochondrial signal, unstimulated MM1S myeloma – cell-based, JC-1 fluorescence, 24 h, 100 nL compound, profiling panel (AID 1170); settings: MM1S mitochondrial potential, higher = more signal; also: test concentration not given here
[20] = resazurin metabolic signal in A549 cells – cell-based, resazurin fluorescence, 24 h, PK04 Diversity Set, profiling panel (AID 1171); settings: A549 viability, higher = more signal, called active from +8 up or from −8 down; also: test concentration not given here

SMILES	z-score [1]	composite z-score [2]	z-score [3]	z-score [4]	z-score [5]	z-score [6]	z-score [7]	z-score [8]	z-score [9]	z-score [10]	z-score [11]	z-score [12]	z-score [13]	z-score [14]	z-score [15]	z-score [16]	z-score [17]	z-score [18]	z-score [19]	z-score [20]
O=C1OCCC=C[C@H]2OC34C=CCN(c5ccc6ccccc6c5)C(=O)[C@H]3N(CCCCCCO)C(=O)[C@@H]4C12 (stereo not given in full)	0.901 (inactive)	-0.0536	0.856 (inactive)	0.712 (inactive)	0.738 (inactive)	0.426 (inactive)	1.08	1.42 (inactive)	0.441 (inactive)	2.68	0.705	-0.488	0.461	1.1	0.734	1.3	0.0246 (inactive)	-0.00773	-0.456	0.866 (inactive)
COC(=O)c1nc2oc1CC[C@@H](CO)NC(=O)N(C)Cc1cn(nn1)C[C@H](Cc1ccccc1)NC2=O	2.75 (inactive)	-0.145	1.53 (inactive)	0.394 (inactive)	0.864 (inactive)	0.0148 (inactive)	0.225	-0.454 (inactive)	0.917 (inactive)	0.398	-0.0651	-0.734	0.786	0.648	0.854	0.136	0.694 (inactive)	0.263	-1.48	-0.0624 (inactive)
CC(C)(C)OC(=O)CC[C@]1(C(=O)NCC(O)CO)N=C(c2ccc(OCCCO)cc2)O[C@H]1c1ccccc1CN=[N+]=[N-] (stereo not given in full)	-0.207 (inactive)	0.975	17.2 (active)	2.39 (inactive)	0.471 (inactive)	0.297 (inactive)	-0.832	1.38 (inactive)	1.57 (inactive)	2.2	-1.22	0.351	-0.504	-1.1	-1.44	-1.02	-0.484 (inactive)	0.574	0.649	-0.323 (inactive)
Cc1ccc(S[C@]2(C(=O)NCc3ccccc3)CC(=O)N(Cc3cc(C(F)(F)F)cc(C(F)(F)F)c3)[C@@H]2c2ccc(CO)cc2)cc1	-0.957 (inactive)	-0.109	2.21 (inactive)	0.818 (inactive)	0.677 (inactive)	0.352 (inactive)	-0.466	0.314 (inactive)	0.546 (inactive)	0.832	-0.549	0.774	0.224	-0.125	-1.17	-0.271	-0.525 (inactive)	1.13	-0.476	0.7 (inactive)
C=C(C(=O)CC[C@@H](OC(=O)c1cccnc1)c1ccc(OCCO)cc1)C(C)C	-1.07 (inactive)	0.0043	3.66 (inactive)	2.48 (inactive)	-6.06 (inactive)	0.822 (inactive)	-0.917	-4.23 (inactive)	-1.19 (inactive)	-1.6	-1.9	-1.63	-3.17	-3.39	-1.9	-0.959	-0.0274 (inactive)	-0.304	-1.41	-1.34 (inactive)
O=C1[C@H]2C=C(Br)[C@H](C[C@@H]2OCCOCCO)[C@@]12CO2	-0.927 (inactive)	-0.276	0.658 (inactive)	0.276 (inactive)	-0.0195 (inactive)	0.0588 (inactive)	-0.391	1.36 (inactive)	0.561 (inactive)	0.0214	-0.43	-0.577	-0.96	-0.368	-0.674	-1.33	-0.454 (inactive)	0.406	-0.137	-0.274 (inactive)
CCCCCN1CC=CC23O[C@@H]4C=CCCOC(=O)C4[C@H]2C(=O)N(CCCO)[C@@H]3C1=O (stereo not given in full)	2.03 (inactive)	-0.151	-0.235 (inactive)	-1.49 (inactive)	1.17 (inactive)	-1.02 (inactive)	0.655	-1.16 (inactive)	-1.08 (inactive)	-0.705	-0.55	0.133	-0.904	0.0357	-0.0158	-0.639	-0.361 (inactive)	-0.606	0.00824	-0.0645 (inactive)
O=C(NCc1ccccc1)[C@@H]1c2ccccc2C(=O)N(Cc2cc(F)cc(C(F)(F)F)c2)[C@H]1c1ccc(CO)cc1	0.363 (inactive)	0.0455	5.82 (inactive)	1.23 (inactive)	1.03 (inactive)	0.156 (inactive)	-0.26	-2.01 (inactive)	0.598 (inactive)	-1.58	1.5	-0.115	1.37	0.105	-0.161	1.88	0.079 (inactive)	0.79	-0.511	-0.811 (inactive)
CC(c1ccccc1)C(O)C1C=CC2C(=O)N(Cc3ccccc3)C(=O)C2N1n1cnnc1 (stereo not given)	-2.13 (inactive)	-0.13	1.78 (inactive)	0.975 (inactive)	0.0175 (inactive)	0.929 (inactive)	-0.396	-0.217 (inactive)	-1.09 (inactive)	-1.02	-0.313	0.0487	-0.547	-0.0399	-0.751	0.203	-0.884 (inactive)	-0.107	-0.526	-0.694 (inactive)
